“And” between values parts separate entries of the source, which are not always exact repeats. Equal entries are not always repeated. Records with an inconclusive call do not appear. The source made the active and inactive calls. The call rests on the fitted dose curve; in most records, active means well fitted cell-killing curve with a large enough effect; inconclusive means small, poorly fitted or top-dose-only effect, or effect the other way; inactive means no such curve, though single readings can be large or run the other way.
Potency means the concentration at half of the fitted maximal effect.

This experiment is described as follows: Viability qHTS for spleen associated tyrosine kinase inhibitor (SYKi) drug resistant MV4-11 cells (AID 1963824). Further: nearly all actives have a fitted effect of over 35% in size. The note with it: SYKi-resistant MV4-11 viability, CellTiter-Glo, 72 h; series mostly up to 45 µM. The procedure, abridged:
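SYK inhibitor-resistant MV4-11 AML cells, 500 per well, added to predispensed compounds and incubated 72 hr at 37 C, 5% CO2. Viability measured by CellTiter-Glo luminescence after 10 min at room temperature.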
For orientation: qHTS replaces the single test concentration by a dilution series.
On to `O[C@@](Cc1ncc(CC2(C(F)(F)F)CC2)[nH]1)(c1ccc(-n2cccn2)cc1)C(F)(F)F`, for which the Potency is 14.6 µM (active).

As to `O=c1[nH]c2cccc(N3CCN(Cc4ccc(-c5ccccc5)cc4)CC3)c2o1`, the Potency was 20.6 µM (active).

For `CC(C)=CCc1c(O)cc2oc3cc(C)cc(O)c3c2c1C`, the Potency is 23.1 µM (active).

In the case of `CC1(C)O[C@H]2CC(=O)OC[C@@]23C1=C(O)C(=O)[C@]1(C)C3CC[C@@]2(C)[C@H](c3ccoc3)OC(=O)[C@H]3O[C@]321` (stereo not given in full), the Potency entry is “inactive”.

Consider `C=C1C2=CC(O)C(C)C1(C)CC/C(C)=C/CCC1(C)OC1C2=O` (stereo not given), for which the Potency is 10.1 µM (active).

As to `COc1c2c(c(C)c3c1C(=O)OC3)OC1(C)CC(O)C(C(C)(C)O)C(C)(CCC(=O)O)C1C2` (stereo not given), the Potency was 3.17 µM (active).

Regarding `CC1=CC(=O)CC(C)(C)[C@@]1(O)CC[C@@H](C)O[C@@H]1O[C@H](CO)[C@@H](O)[C@H](O)[C@H]1O`, the Potency entry was “inactive”.

`COC(CCc1ccc(O)cc1)CC(=O)CCc1ccc(O)cc1` (stereo not given): the Potency was 14.3 µM (active).

As for `CC(C)(C[C@@](O)(Cc1cc2ccncc2[nH]1)C(F)(F)F)c1cc(F)ccc1O`, the Potency was 2.31 µM (active).

As to `COc1ccc2cc1Oc1ccc(cc1)CC1c3cc(c(OC)cc3CCN1C)Oc1c(OC)c(OC)c(OC)c3c1C(C2)N(C)CC3` (stereo not given), the Potency was 10 µM (active).

Take `COC(=O)/C=C/C=C/C(=O)OC1C=C2COC(=O)C2(O)C2(C)CCCC(C)(C)C12` (stereo not given): the Potency was 8.93 µM (active).

On to `CC1=C(c2ccc(NC(=O)c3c(F)cccc3F)cc2)CN(c2nccs2)CC1`, for which the Potency is 2.59 µM (active).

With `COC1C(=O)CCC2(CO2)C1(O)C1(C)OC1CC=C(C)C` (stereo not given), the Potency result was “inactive”.

Regarding `COC(=O)C#Cc1ccc([N+](=O)[O-])cc1`, the Potency is 2.59 µM (active).

Consider `CC(O)/C=C/C1(O)C2(C)COC1(C)CC(O)C2` (stereo not given), for which the Potency entry is “inactive”.

As to `CC(C)C1=CC2=CCC3[C@](C)(CCC[C@@]3(C)C(=O)O)C2CC1O` (stereo not given in full), the Potency entry was “inactive”.

Take `COC(=O)CC(O)C1OC(c2ccccc2)C(O)C1O` (stereo not given): the Potency result was “inactive”.

Regarding `O=c1[nH]c2ccccc2n1CCN1CCN(c2cccc(C(F)(F)F)c2)CC1`, the Potency was 23.1 µM (active).

`Cc1ccccc1CN1C2=NCCN2C(=O)C2=C1CCN(Cc1ccccc1)C2`: the Potency is 9.2 µM (active).

As for `C=C1C(=O)O[C@@H]2[C@H]1CCC(C)=C1CCC(=O)O[C@]12C`, the Potency is 2.59 µM (active).

As to `NC(=O)N1CCC(CC(=O)N2CCC(C3c4ncc(Br)cc4CCc4cc(Cl)cc(Br)c43)CC2)CC1` (stereo not given), the Potency was 2.06 µM (active).

Take `N#Cc1ccc(O[C@@H]2c3ccccc3C[C@H]2N2CCC[C@@H](N)C2)c(Cl)c1`: the Potency is 16.4 µM (active).

Turning to `COc1nnc2ccc(N3CCC(c4ccc(OCCN5CCN(C)C(=O)[C@H]5C)cc4)CC3)nn12`, the Potency is 0.0372 µM (active).

Take `CCCCC(CC)CN=C(N)NC(N)=NCCCCCCN=C(N)NC(N)=NCC(CC)CCCC` (stereo not given): the Potency is 2.66 µM (active).

For the molecule `CC[C@@H]1[C@H]2CCCCN3C(=O)C[C@H]([C@@H]4[C@H]1OC(=O)[C@H]4C)[C@@H]23`, the Potency result was “inactive”.

As to `COc1cc(/C=C/C(=O)O[C@@H]2C[C@@](O)(C(=O)O)C[C@@H](O)[C@@H]2O)ccc1O`, the Potency result was “inactive”.

Turning to `Cc1ccc(C)c(-c2cc(C(F)(F)F)nn2-c2ccc(S(N)(=O)=O)cc2)c1`, the Potency is 14.6 µM (active).

Turning to `Cc1cc(OCCCS(C)(=O)=O)cc(C)c1-c1cccc(COc2ccc(C3=CC(=O)NS3=O)cc2)c1` (stereo not given), the Potency is 5.17 µM (active).

On to `CC(C)(C)c1ccc(CN2CCN(C(c3ccccc3)c3ccc(Cl)cc3)CC2)cc1` (stereo not given), for which the Potency is 23.1 µM (active).

In the case of `COC(=O)C1=CO[C@@H](O[C@@H]2O[C@H](CO)[C@@H](O)[C@H](O)[C@H]2O)[C@@H]2C(C)CC(=O)[C@]12O` (stereo not given in full), the Potency entry was “inactive”.

Regarding `Cc1cnc(-c2ccccc2C(C)C)nc1NCc1ccc(-n2ccnn2)cc1`, the Potency was 16.4 µM (active) and 14.8 µM (active).

As for `CC(=O)O[C@H]1C[C@@]2(C)[C@@H](CC[C@H]3[C@@]4(C)C=CC(=O)[C@@H](C)[C@@H]4[C@H](OC(C)=O)C(=O)[C@@]32C)/C1=C(\CCC=C(C)C)C(=O)O`, the Potency result was “inactive”.

On to `CCC(C)/C=C(C)/C=C/C(=O)C1CCC(O)C(C)(O)C1=O` (stereo not given), for which the Potency was 13 µM (active).

`C=C1[C@H](OC(C)=O)[C@H]2[C@@H](OC(C)=O)[C@](C)(OC(C)=O)C[C@]2(OC(C)=O)C(=O)[C@H](C)/C=C/C(C)(C)C(=O)[C@H](OC(=O)C(C)CC)[C@H]1OC(C)=O` (stereo not given in full): the Potency entry was “inactive”.

As for `C=C(CCO)C(=O)OCC1OCC(OC(=O)C(=C)CCO[C@@H]2O[C@H](COC(=O)C(=C)CCO[C@@H]3O[C@H](CO)[C@@H](O)[C@H](O)[C@H]3O)[C@@H](O)[C@H](O)[C@H]2O)C(O)C1O` (stereo not given in full), the Potency result is “inactive”.

Values taken from PubChem BioAssay (NCATS).
